# The campaign covered roughly 310,000 compounds. About 14,000 (4.5%) showed an effect of 50% or more. Effects have a minus sign here. This is one part of a sample in which strong results are shown more often than they occur.
# Target: human ether-à-go-go-related gene (hERG) potassium channel (human, UniProt Q12809)
# Assay: primary screen, population patch clamp on CHO cells stably expressing hERG; higher = less effect of the substance
# 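Note: peak tail current of the secondary pulse compared with the same well before compound.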
# human ether-à-go-go-related gene (hERG) potassium channel, sequence (Q12809 whole entry, looked up): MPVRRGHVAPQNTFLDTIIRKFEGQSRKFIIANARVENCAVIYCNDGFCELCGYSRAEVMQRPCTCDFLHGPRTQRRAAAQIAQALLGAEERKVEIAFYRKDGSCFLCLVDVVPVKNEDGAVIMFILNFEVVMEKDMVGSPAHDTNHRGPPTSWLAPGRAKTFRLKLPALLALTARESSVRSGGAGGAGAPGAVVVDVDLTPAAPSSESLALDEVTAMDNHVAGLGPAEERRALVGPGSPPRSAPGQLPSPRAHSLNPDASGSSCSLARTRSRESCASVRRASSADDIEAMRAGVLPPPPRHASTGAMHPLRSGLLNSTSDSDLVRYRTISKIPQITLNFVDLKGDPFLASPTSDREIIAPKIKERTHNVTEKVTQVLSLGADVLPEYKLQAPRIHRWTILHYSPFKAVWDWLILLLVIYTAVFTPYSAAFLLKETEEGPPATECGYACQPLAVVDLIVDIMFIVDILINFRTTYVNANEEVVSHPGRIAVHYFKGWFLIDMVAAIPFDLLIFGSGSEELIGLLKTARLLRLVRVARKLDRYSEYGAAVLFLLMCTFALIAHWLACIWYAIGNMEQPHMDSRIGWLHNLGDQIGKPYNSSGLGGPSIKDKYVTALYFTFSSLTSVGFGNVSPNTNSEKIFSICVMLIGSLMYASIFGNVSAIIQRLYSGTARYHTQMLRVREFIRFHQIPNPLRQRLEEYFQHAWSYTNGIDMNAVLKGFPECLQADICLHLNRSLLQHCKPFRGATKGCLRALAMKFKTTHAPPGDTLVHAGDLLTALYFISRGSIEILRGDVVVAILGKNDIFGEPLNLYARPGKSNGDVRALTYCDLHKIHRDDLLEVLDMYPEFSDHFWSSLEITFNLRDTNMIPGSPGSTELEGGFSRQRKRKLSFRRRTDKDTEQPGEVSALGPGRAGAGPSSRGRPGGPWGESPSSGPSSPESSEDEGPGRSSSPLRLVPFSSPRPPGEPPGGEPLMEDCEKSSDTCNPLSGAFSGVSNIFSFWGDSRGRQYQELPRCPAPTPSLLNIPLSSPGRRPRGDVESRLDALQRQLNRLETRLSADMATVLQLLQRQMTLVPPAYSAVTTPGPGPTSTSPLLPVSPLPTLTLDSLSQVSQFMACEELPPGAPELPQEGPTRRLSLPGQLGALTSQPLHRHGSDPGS
row,Compound,"hERG current change (%, negative = inhibition) at 10uM [%]"
1,CCN(CC)CCSc1nnc2c3cc(F)ccc3n(Cc3ccccc3)c2n1,-77
2,COc1ccc(N2CCN(c3nc4c(c(=O)n(C)c(=O)n4C)n3CCCc3ccccc3)CC2)cc1,13.4
3,Cc1cc(OCc2cc(C(=O)N(C)CCCN3CCOCC3)no2)cc(C)c1Cl,-58
4,O=C1CCN(Cc2ccc(Cl)cc2)N1,10.8
5,COc1ccccc1N(C(C)=O)C1SC(=O)N(c2ccccc2)C1=O (stereo not drawn),14
6,CS(=O)(=O)Nc1ccc(C2=NN(C(=O)c3ccco3)C(c3ccccc3F)C2)cc1 (stereo not drawn),-78.2
7,N#CCc1ccc(NC(=O)CSc2nnc(C3CC3)n2C2CC2)cc1,9.18
8,O=C(NCCCn1ccnc1)c1cc(-c2ccc(Br)cc2)on1,-51.6
9,COc1ccc(/C=N/NC(=O)c2ccccc2OC)cc1COc1ccccc1[N+](=O)[O-],8.94
10,O=C(Cn1c(=O)n(-c2cccc(Cl)c2)c(=O)n1CC(=O)N1CCCCC1)N1CCCCC1,4.64
11,COCc1ccc(CN2CCC(N3CCC(C(=O)N4CCCC4)CC3)CC2)o1,8.86
12,COc1ccccc1CNC(=O)C(NC(=O)C1CCCCC1)C(C)C (stereo not drawn),1.84
13,O=C(CCc1nc(-c2ccccc2Cl)no1)NCCc1ccccc1,7.08
14,CSc1nnc(NC(=O)c2cccc(S(=O)(=O)N3CCOCC3)c2)s1,-5
15,CCOC(=O)c1cccc(NC(=O)CSc2nnc(-c3cccnc3)n2CC)c1,-37.5
16,COc1cc(C(=O)N2CCC(O)(c3ccccc3)CC2)cc(OC)c1OC,14.7
17,O=C(Cc1ccc(Br)cc1)N1CCN(C(=O)c2ccco2)CC1,-32.3
18,CCN(CC)CCc1nc(-c2ccccc2)no1.O=C(O)CC(O)(CC(=O)O)C(=O)O,-10.6
19,C/C(=N\NC(=O)c1c(Br)c(C)nn1C)c1cccc(NC(=O)c2ccccc2C)c1,-4.71

row,Compound,"hERG current change (%, negative = inhibition) at 10uM [%]"
1,C=CCc1ccccc1OCC(O)CN1CCN(CCO)CC1.Cl (stereo not drawn),11.3
2,CN=c1sc2ccccc2n1CC(O)COc1ccccc1 (stereo not drawn),-57.5
3,CC1CCCN(C(=O)Nc2ccc(Br)cc2Cl)C1 (stereo not drawn),-16.4
4,CCOC(=O)Cn1c(=O)c2c(nc3n2CCCCN3c2ccc(C)cc2)n(C)c1=O,-19.5
5,CC1C(c2ccccc2)=NNc2nc3c(c(=O)n(C)c(=O)n3C)n21 (stereo not drawn),3.99
6,O=C(Oc1ccc2ccc(=O)oc2c1)c1ccccc1,14.2
7,Cc1ccc(N2CCN(CC(O)COc3cccc4ccccc34)CC2)cc1 (stereo not drawn),-25.1
8,C#CCOCCOCCOCCNc1nc(N2CCN(C(=O)CCCCCCCCCCNC(=O)Cn3cc(CCCCCN)nn3)CC2)nc(N2CCN(C(=O)CCCCCCCCCCNC(=O)[C@@H](CCC(=O)O)n3cc(CCCCCN)nn3)CC2)n1,-5.58
9,COc1ccc(Nc2nc(N)nc(CSC(=S)N3CCC(C)CC3)n2)cc1,-5.86
10,COC(=O)c1ccc(-n2nnnc2SC)cc1,3.46
11,CC1CCN(CC(O)CN2c3ccccc3Sc3ccccc32)CC1 (stereo not drawn),-59.2
12,O=C(c1ccc(C(F)(F)F)cc1)C1CCCN(C(=O)CCc2cnccn2)C1 (stereo not drawn),-15.1
13,O=C(O)COc1cccc(/C=C2/SC(=S)N(Cc3ccccc3)C2=O)c1,0.27
14,CCc1ccccc1NC(=O)C1CCN(C(=O)N2CCOc3ccccc32)CC1,1.77
15,CCOc1ccc(N2C(=O)CC(NCCc3ccc(S(N)(=O)=O)cc3)C2=O)cc1 (stereo not drawn),-22
16,Cc1nc(NCCc2ccccc2)c(C#N)c(C)c1[N+](=O)[O-],6.5
17,COc1ccc(-c2c3c(=O)n(C)c(=O)n(C)c3cn2Cc2cccnc2)cc1,4.55
18,COc1ccccc1C(=O)NC(=O)COC(=O)c1ccc(Cl)cc1[N+](=O)[O-],21.6
19,Brc1ccc(-c2csc3[n+]2CCCCC3)cc1.[Br-],-6.25

row,Compound,"hERG current change (%, negative = inhibition) at 10uM [%]"
1,COC(CNC(=O)c1ccc(CS(=O)(=O)c2c(Cl)cccc2Cl)o1)OC,21.2
2,O=C(CN(C(=O)CNC(=O)c1ccco1)c1ccc(Cl)c(Cl)c1)NC1CCCCC1,-27.2
3,O=C(COc1ncnc2ccccc12)Nc1ccc(Cl)c(S(=O)(=O)N2CCOCC2)c1,-13.5
4,COc1ccc(/C(C)=N/Nc2ccc(F)cc2F)c(O)c1,6.58
5,O=C(Nc1ccc(F)cc1)C(c1ccccc1)N1CCN(CC(=O)N2CCCC2)CC1 (stereo not drawn),-65.3
6,CCOC(=O)c1c(C)nc(-c2ccccc2)nc1N,7.25
7,COC(=O)CCCC1=CC2=CC(=O)C(C)(OC(=O)c3cnc4ccccc4n3)C(=O)C2=CO1 (stereo not drawn),7.07
8,Cc1ccc(C)c(SCC(=O)NNC(=O)c2ccccc2)c1,9.78
9,O=C(CSc1nnc(-c2ccco2)n1CC1CCCO1)NC1CCCC1 (stereo not drawn),-4.75
10,CCC(=O)c1ccc(OCC(=O)NCC2(N3CCCCC3)CCCCC2)cc1,-51.5
11,Cc1ccc(C(=O)N/C(=C/c2ccco2)C(=O)NCc2ccco2)cc1,-12
12,CCOC(=O)N1CCC(N2Cc3cccc(C(=O)N4CCN(c5cccc(Cl)c5)CC4)c3C2=O)CC1,-63.7
13,Cl.OC(COc1ccc(Br)cc1)CN1CCOCC1 (stereo not drawn),-0.178
14,COc1ccccc1NC(=S)N/N=C1\CC(C)(C)Oc2ccc(O)cc21,0.968
15,O=C(N/N=C/c1cn[nH]c1-c1ccc(F)cc1)c1ccncc1,6.55
16,Cc1ccnc(SCCn2c(N3CCN(C)CC3)nc3c2c(=O)n(C)c(=O)n3C)n1,13.6
17,O=S(Cc1cc(Oc2ccccc2)nc(-c2ccccc2)n1)c1ccccc1 (stereo not drawn),-7.69
18,Cc1ccc(CN2CCN(Cc3ccccc3)C(CCO)C2)s1 (stereo not drawn),-62.8
19,c1ccc(CCCN2CCN(c3ccccn3)CC2)cc1,-51.7
